SARS PLP yeast: blocks SARS-CoV papain-like protease in a yeast assay; 0.19% of 330,000 active; S. cerevisiae expressing SARS-CoV PLpro, growth rescue; Potency, µM (highest dose often 32.9 µM), actives largely listed as activators; further: nearly all actives have a fitted effect of over 55% in size
Shiga inhibitor: Shiga toxin inhibition; Vero cells, Shiga toxin protein synthesis inhibition reporter; inhibition, % at 38.7 µM; 9.2% of 290,000 active; AID 2315; in the data active means inhibition mostly above about 28%, no sharp cut-off; inactive means mostly below about 43%
NS1 inh: inhibitors of influenza NS1 protein function. 0.4% of 270,000 active. AID 2326. Potency, µM (top dose mostly 46.1 µM); further: actives are rising curves; nearly all actives have a fitted effect of over 50% in size
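In this qHTS, NS1 from influenza A is expressed in budding yeast, where it slows growth. Cells are switched from glucose to 2% galactose medium (pH 6.0, -URA), treated with compound, and growth recovery is read at OD600.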
Cycloheximide cs: affects cycloheximide protein synthesis inhibition readout, counter-screen; max response, %; cell reporter, cycloheximide protein synthesis inhibition counterscreen; 12% of 300,000 active; in the data active means max response mostly above about 13%, no sharp cut-off; inactive means mostly below about 14%; further: read at 38.3 µM for the half of the compounds with a filed dose
Numbers stand for hits; i = inactive; ? = inconclusive; nt = not tested or not shown; + = active, no number. Only some compounds are listed: those with a hit (about 12% of all), similar ones and a draw of the others. Unless noted, the call rests on the fitted dose curve.

SMILES	SARS PLP yeast	Shiga inhibitor	NS1 inh	Cycloheximide cs
O=C(O)CCc1ccc(-c2cccs2)n1-c1ccc(C(=O)O)cc1	i	i	i	i
Cc1cccc(NC(=S)NNC(=S)NCc2ccccc2)c1	i	i	i	44.3
CS(=O)(=O)c1ccccc1-c1nnc(NC(=O)c2ccc3ncsc3c2)o1	i	nt	nt	nt
Cc1ccc(NC(=O)Nc2cccnc2)cc1Cl	i	63	i	37
Cc1nc2c(cc(Oc3ccc(S(=O)(=O)N4CCOCC4)cn3)c3ccsc32)s1	i	113	?	72
CCN(CC)C(=O)c1ccc(COc2ccccc2Cl)o1	i	i	i	21
Cc1ccc(S(=O)(=O)N2CCCC2C(=O)Nc2nc3ccccc3s2)cc1 (centres undefined)	i	i	i	14
CCn1nnnc1NC(=O)c1cccc(OC)c1	i	83	i	32
Cc1csc(N2CCc3ccccc32)n1	i	i	i	23
Cc1nnc(N2C(=O)c3ccc(Br)cc3C2=O)s1	i	i	i	i
O=C(c1cc2ccccc2oc1=O)N(Cc1ccccc1)Cc1ccc2c(c1)OCO2	i	i	i	i
O=C(Nc1ccc(-c2nc3ccccc3o2)cc1)C1CCCO1 (centres undefined)	i	73	i	37
CC(=O)N1CCN(S(=O)(=O)c2cccc(C(=O)NNC(=O)COc3ccc(Cl)cc3C)c2)CC1	i	nt	nt	nt
Cc1cccc(NC(=S)NC(=O)c2oc3ccccc3c2C)n1	i	56	i	38
CC(OC(=O)c1cc(=O)[nH]c2ccccc12)C(=O)Nc1ccccc1F (centres undefined)	i	nt	nt	nt
COc1ccc(Oc2nccc(-c3ccc(F)cc3)c2C#N)cc1	i	i	i	i
COc1cccc(NC(=S)Nc2ccc(F)cc2)c1	i	i	i	i
O=C(OCCCOC(=O)c1ccc(O)cc1)c1ccc(O)cc1	i	i	i	i
CC(CC(=O)Nc1ccc(Cl)c(S(=O)(=O)N2CCOCC2)c1)c1ccccc1 (centres undefined)	i	nt	nt	nt
CSc1nc2ccc(NC(=O)c3ccccn3)cc2s1	i	104.8	i	37.8
Cc1ccccc1OCC(O)Cn1nnc2ccccc21 (centres undefined)	i	79	i	50
Cn1nccc1C(=O)Nc1cccc(S(=O)(=O)N2CCOCC2)c1	i	i	i	i
Cc1ccccc1CS(=O)(=O)Cc1ccc(C(=O)NCCc2ccccc2)o1	?	i	i	22.5
COc1ccc(CC(=O)Nn2c(-c3ccccc3)nc3ccccc3c2=O)cc1	i	i	i	i
CCOC(=O)C(=O)Nc1nccs1	i	i	i	i
SMILES	SARS PLP yeast	Shiga inhibitor	NS1 inh	Cycloheximide cs
CCn1cnc2sc(-c3ccccc3)cc2c1=O	i	112.0	i	29.4
CCCC1CCc2c(sc(NC(=O)OCC)c2C#N)C1 (centres undefined)	i	i	i	i
COc1c(-c2ccc(O)c(O)c2)oc2cc(O)cc(O)c2c1=O	i	i	i	+
CC1CCN(S(=O)(=O)c2cn(CC(=O)Nc3ccc(OC(F)(F)F)cc3)cn2)CC1	i	i	i	i
CN(C)N=Nc1ccc(-c2cn(Cc3ccccc3)cn2)cc1	i	41	i	47
Cc1cc(C)cc(C(=O)NCCCN2CCOCC2)c1	i	nt	i	i
O=C(O)c1ccc(/C=N/N2CCN(Cc3ccc(Cl)cc3)CC2)cc1	i	i	i	i
COc1ccc(NC(C)=[N+](C)CCNS(=O)(=O)c2ccc(Cl)cc2)cc1Cl	i	i	i	16
CN(C1=C(N2CCCCC2)C(=O)c2ccccc2C1=O)c1ccccc1	?	i	i	i
Cc1cc(C(=O)N/N=C/c2ccco2)n[nH]1	i	i	i	28.8
O=C1C2CCCN2C(c2cccnc2)N1c1ccc(Cl)cc1 (centres undefined)	i	i	i	i
COc1ccc(NC(=O)c2ccc(-c3csc(C)n3)cc2)cc1	i	78	i	36
O=C(N/N=C/c1cc([N+](=O)[O-])ccc1O)C12CC3CC(CC(C3)C1)C2	?	i	nt	25
COc1ccc(/C=N/NC(=O)c2cnccn2)cc1O	i	38	i	65
O=C(Nc1nccs1)c1ccc(Cl)s1	i	i	i	19.5
O=C(c1ccco1)n1c(=S)nc2ccccn21	i	115.3	i	68.1
COc1cccc(C(=O)NCC(c2cccs2)N2CCOCC2)c1 (centres undefined)	i	nt	nt	nt
O=C(Nc1ccc2oc(-c3ccccc3)nc2c1)c1ccco1	i	78.2	i	93.8
O=C(NC(=C(Cl)Cl)S(=O)(=O)c1ccc(Cl)cc1)c1ccccc1	i	89.6	i	56.6
COc1ccc(NS(=O)(=O)c2ccc(F)c(Cl)c2)cn1	i	i	i	i
COc1cccc(C(=O)Nc2cccnc2)c1	i	i	i	48
C=C1SC(=Nc2ccccc2Cl)N(C(=O)c2sc3ccccc3c2Cl)C12CCCCC2	i	i	i	25.2
C(/C=C/c1ccccc1)=N/N1CCN(c2ccccc2)CC1	i	i	i	16
CCOc1ccc(C(=O)NCc2ccco2)cc1	i	62.7	i	41.1
O=C(Nc1ccon1)c1ccc(Br)s1	i	57.5	i	24.5
SMILES	SARS PLP yeast	Shiga inhibitor	NS1 inh	Cycloheximide cs
O=C(O)/C=C\C(=O)Nc1ncn[nH]1	nt	nt	i	nt
Cc1ccccc1-c1nc(Cc2ccccc2)no1	i	68.7	i	51.0
O=C(C1=C(O)C(=O)N(CC2CCCO2)C1c1ccccc1Cl)c1ccco1 (centres undefined)	i	i	i	i
CCS(=O)(=O)N1CCc2nc(-c3ccccc3)sc2C1	i	72.4	i	47.7
CC(C)N(C(=O)CSc1nnc(-c2ccc3c(c2)OCO3)n1C)C(C)C	i	i	nt	i
COc1ccc(NC(=O)c2cc3c(CO)cnc(C)c3oc2=Nc2cccc(C)c2)c(OC)c1	i	i	i	i
COc1cc(OC)cc(C(=O)N2CCC(C(=O)Nc3ccc4c(c3)OCCO4)CC2)c1	i	i	i	i
CC1=NN(c2ccccc2)C(=O)C1c1ccccc1 (centres undefined)	14µM	i	i	i
CSc1ccc(/C=N/N2CCN(Cc3ccccc3)CC2)cc1	i	49	i	30
CCOC(=O)c1ccc(NC2OC(=O)c3ccccc32)cc1 (centres undefined)	i	i	i	14.5
Cc1ccc(Cn2c(SCC(=O)NCc3ccco3)nc3ccsc3c2=O)cc1	i	i	i	27
c1ccc(Cn2cc(CSc3ccccc3)nn2)cc1	i	67	i	38
Cc1nn(-c2ccccc2)c(N)c1N=Nc1cccnc1	i	61	nt	41
Cc1ccc(CNC(=O)c2ccccc2N)cc1	i	i	i	i
CCSc1nc(N)c2c3c(sc2n1)CN(C)CC3	i	i	i	i
O=C(O)c1cc(N/N=C/c2ccncc2)ccc1Cl	i	59	i	21
O=C(c1ncc[nH]1)c1cccs1	i	i	i	28.8
CN(C)C(=S)Oc1ccccc1-c1ccccc1OC(=S)N(C)C	i	i	i	i
Cc1nn(C)c(C)c1CN(C(=O)C1CCC(=O)N(C2CCCCCC2)C1)C(C)C (centres undefined)	?	i	i	31.2
